# Test results as given in PubChem BioAssay (NCI).
# This is part of a sample that, as a whole, favours compounds with a hit. Of some 79,000 tested, about 15% had one in any assay. Values without a mark were called inactive. Calls of active or inactive are those of the source. No stated cut-off is given here; in the data, active means growth inhibition above about 70%; inactive means the rest.
# Legend:
# [1] = NCI Yeast Anticancer Drug Screen. Data for the rad50 strain (AID 155);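 further: 0% = growth of vehicle-only cultures of the same strain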; conditions: S. cerevisiae rad50 strain growth inhibition; at 50.0 µM; active compounds read high
# Procedure, shortened: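 Vehicle-treated cultures provide the reference for the growth inhibition reported for compound-exposed, repair-deficient yeast.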
# [2] = NCI Yeast Anticancer Drug Screen. Data for the mec2-1 strain (AID 157); conditions: S. cerevisiae mec2-1 strain, at 50.0 µM, active compounds read high
# Procedure, shortened: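 Each compound was tested on mec2-1 yeast, a strain altered in DNA damage repair or cell cycle control. Growth inhibition is reported relative to vehicle.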
# [3] = NCI Yeast Anticancer Drug Screen. Data for the sgs1 mgt1 strain (AID 161);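 further: 0% = growth of cultures given vehicle only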; conditions: S. cerevisiae sgs1 mgt1 strain, at 50.0 µM, active compounds read high
# Procedure, shortened: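 Mutant yeast exposed to compound; growth scored against vehicle-only wells.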
# [4] = NCI Yeast Anticancer Drug Screen. Data for the cln2 rad14 strain (AID 165);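 further: 0% = growth equal to vehicle treated cultures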; conditions: S. cerevisiae cln2 rad14 strain, at 50.0 µM, active compounds read high
# Procedure, shortened: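 Test compounds were added to cln2 rad14 yeast cultures; inhibition of growth was then determined by comparison with vehicle treatment.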
# [5] = NCI Yeast Anticancer Drug Screen. Data for the bub3 strain (AID 167); conditions: S. cerevisiae bub3 mutant strain, at 50.0 µM, active compounds read high
# Procedure, shortened: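 Mutant yeast screening strain plus compound; vehicle-treated cultures serve as the 0% inhibition reference.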
# [6] = NCI Yeast Anticancer Drug Screen. Data for the mlh1 rad18 strain (AID 175); conditions: S. cerevisiae mlh1 rad18 strain growth inhibition; at 50.0 µM; active compounds read high
# Procedure, shortened: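 Inhibition values reflect reduced growth of mutant yeast versus vehicle-treated controls following compound exposure; the mutations affect DNA damage repair.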
SMILES,growth inhibition [1],growth inhibition [2],growth inhibition [3],growth inhibition [4],growth inhibition [5],growth inhibition [6]
O=C(CC(=O)CC(O)(C(F)(F)F)C(F)(F)F)CC(O)(C(F)(F)F)C(F)(F)F,73.1% (active),65.1%,79.8% (active),59%,55.9%,78.2% (active)
c1ccc(CNn2nnc3ccccc32)cc1,16.6%,-14.4%,7.25%,3.15%,-2.95%,21.9%
COC(C)(C)C/C=C/C(C)=C/C=C/C(C)=C\C=C\C(C)=C\C=C\C=C(C)\C=C\C=C(C)\C=C\C=C(C)\C=C\CC(C)(C)OC,-10.8%,-1.65%,-26.9%,2.25%,-12.2%,-12.1%
COC1/C=C/C(C)C(C(C)C(OC)C(C)CCC(=O)C(C)C(C/C=C/N(C)C=O)OC)OC(=O)/C=C/C=C(\C)CC(OC)C(OC)C2=CC(=O)O[C@@H](C(C)C(OC)CC(OC)/C=C/C(C)C(O)C1)[C@H]2O (stereo partly drawn),86.8% (active),90.2% (active),90% (active),89.8% (active),87.7% (active),91% (active)
c1cn(C23C4C5C6C4C2C6C53)cn1 (stereo not drawn),2.65%,-11.2%,2.5%,18.1%,-6%,15.9%
O=C1c2ccccc2C(=O)c2cc(Br)ccc21,-6.75%,-21.6%,12.4%,-110%,-16.2%,0.2%
Cc1cc(=O)[nH]c(=O)n1CCCN(C)CCCn1c(C)cc(=O)[nH]c1=O,2.2%,-2.35%,8.85%,-0.9%,-28.6%,-3.95%
COc1ccc(C(=O)c2ccc(OC)cc2OC)cc1,-4.15%,1.7%,21.4%,-23.1%,3.05%,1.3%
CCOC(=O)C(CCCBr)(C(=O)OCC)N1C(=O)c2ccccc2C1=O,20.8%,-13.3%,10.9%,18.2%,31.8%,12.6%
C/C(=N/Nc1ccc([N+](=O)[O-])cc1[N+](=O)[O-])C(CC(C(=O)Nc1ccccc1C)/C(C)=N\Nc1ccc([N+](=O)[O-])cc1[N+](=O)[O-])C(=O)Nc1ccccc1C (stereo not drawn),18.4%,25.9%,4.9%,10.3%,8.75%,43.6%
CCOC(=O)c1cnc(SC)nc1Nc1ccc(Cl)cc1,-13.8%,-9.4%,-6.55%,-8.65%,0.55%,-31.2%
O=C(O)c1ccnc2c(S(=O)(=O)O)cccc12,14.7%,-2.05%,-0.95%,-35.5%,3.25%,12.4%
COc1c(NC(=O)c2c(Br)c(Br)c(Br)c(Br)c2C(=O)O)cccc1[N+](=O)[O-],1.5%,6.65%,7.65%,-4.2%,-1.2%,17.1%
CCC(=O)OCC(C)COC(=O)CC,9.55%,11.8%,4.1%,1.05%,-8.4%,-5.25%
Cc1c(N(C)C)ccc2c(=O)c3cccc(CC(=O)O)c3oc12,20%,21.7%,-5.35%,8.6%,-16.1%,-5.05%
CCc1ccc[n+](CCc2c[nH]c3ccccc23)c1,-13%,-0.45%,-10%,1.35%,1.35%,-10.5%
CN(C)c1ccc(/C=C2/CC(=O)N(c3ccccc3)C2=O)cc1,16.3%,1.15%,25.1%,-35.3%,-0.9%,15.6%
Nc1ncnc(Nc2ccc(S(=O)(=O)O)cc2)n1,-35.9%,-32.6%,-31.1%,-1.25%,-34.9%,-27.2%
COC1OC(CO)C(O)C2OCCOCCOC3C(OC)OC(CO)C(O)C3OCCOCCOC12 (stereo not drawn),-2.65%,-4.4%,5.9%,-7.7%,-0.5%,18.5%

SMILES,growth inhibition [1],growth inhibition [2],growth inhibition [3],growth inhibition [4],growth inhibition [5],growth inhibition [6]
N#C/C(N)=C(\C#N)N=CN,-5.5%,5.5%,-7.1%,34%,-22.3%,-27.9%
COC(=O)c1cc(NC(=O)Nc2ccc(Cl)cc2[N+](=O)[O-])cc(C(=O)OC)c1,-21.4%,-13.3%,-14.1%,-68.2%,-2.35%,-11.1%
O=C(C=C(C(F)(F)F)C(F)(F)F)/C=C/c1ccccc1,99.5% (active),99.7% (active),99.5% (active),99.5% (active),99.3% (active),99.4% (active)
CCC[n+]1cccc(C#N)c1,6.15%,5.4%,-7.35%,-24.9%,-4.2%,22.2%
Cc1ccc(NC(=O)N2CC2(C)C)cc1NC(=O)N1CC1(C)C,0.2%,0.55%,2.8%,-1.6%,1.2%,4.9%
O=C(COc1ccccc1)Nc1cccc2ccccc12,4.5%,24.5%,6.6%,-3.7%,10.4%,29.2%
CC(=O)Nc1ccc(OCc2ccccc2)cc1[N+](=O)[O-],20.5%,-11.9%,9.75%,10.2%,6.85%,28.2%
C=C(C)Cc1cc(C(CC)C(CC)c2ccc(O)c(CC(=C)C)c2)ccc1O (stereo not drawn),18.6%,20.4%,47.2%,34.3%,6.25%,46%
CN(Nc1ccnc(=O)[nH]1)c1ccccc1,-35.9%,-11.2%,-11%,-23.6%,-2.7%,8.8%
COc1ccc2c(c1)OC(=O)C(S(=O)(=O)c1ccccc1)C2 (stereo not drawn),6.25%,14.6%,6.65%,-3.55%,1.2%,7.55%
O=[N+]([O-])c1ccc(CN(Cc2ccc([N+](=O)[O-])cc2)c2ccc3c(c2)C(O)c2ccccc2-3)cc1 (stereo not drawn),9.95%,1%,7.8%,7.85%,1.8%,12.2%
O=C(O)CNC(=O)OCc1ccccc1,-35.9%,-16.4%,-35.5%,-45.8%,1.55%,-19.4%
Cn1c(=O)c2[nH]c(SC3CCCCC3)nc2n(C)c1=O,19.2%,11.4%,18.6%,11.3%,35.8%,8.9%
CCCCN(CCCC)S(=O)(=O)c1ccc(OCCOc2ccc(S(=O)(=O)N(CCCC)CCCC)cc2)cc1,10.7%,-1.4%,15.2%,-12.4%,-5.1%,7.75%
COCCCN1COCC(COc2ccc(Cl)cc2)OC1 (stereo not drawn),-17.9%,-35%,-32.2%,-23.2%,-36.6%,-27.9%
CSc1nc(NC2OC(COC(C)=O)C(OC(C)=O)C(OC(C)=O)C2OC(C)=O)c(C(=O)CCl)c(=O)n1C (stereo not drawn),6.8%,15.9%,3.15%,5.8%,5.1%,24.5%
CN1CCN(C2CCCc3ccccc3C2=O)CC1 (stereo not drawn),21.9%,-10.6%,4.75%,-36%,-15.5%,13.4%
O=C(NC1C2CC3CC(C2)CC1C3)c1ccncn1 (stereo not drawn),25.1%,4.75%,17.8%,38%,13.2%,26.2%
O=P(O)(c1cc(Cl)cc(Cl)c1)c1cc(Cl)cc(Cl)c1,2.05%,-7.45%,10.2%,-5.1%,-7.1%,-4.5%
